# High-throughput results (PubChem)
# ALOX15 inhib – inhibitors of human 15-lipoxygenase (ALOX15); P16050; purified 15hLO-1, xylenol orange hydroperoxide absorbance; Potency, µM (titrated, usually from 57.1 µM), inactives show top-dose activity change, negative = inhibition, most hits filed as inhibitors; hit rate 1.4% among 74,000; further: nearly all actives have a fitted effect of over 55% in size
#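 Purified human 15hLO-1 (40 nM final) in 25 mM Hepes pH 7.5, 0.01% Triton X-100 was preincubated with compound 15 min at room temperature, then reacted 6 min with 50 uM arachidonic acid; hydroperoxide detected by Fe-XO, 573/405 nm absorbance ratio.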
# ALOX15B inhib – 15-hLO-2 (ALOX15B) enzyme inhibition; hit rate 0.56% among 110,000; AID 881; Potency, µM (highest dose often 57.1 µM), for inactives: at the highest dose activity change, negative = inhibition, most hits filed as inhibitors; purified 15hLO-2, xylenol orange hydroperoxide absorbance; O15296; further: nearly all actives have a fitted effect of over 60% in size
# Target sequence (O15296 whole entry, looked up): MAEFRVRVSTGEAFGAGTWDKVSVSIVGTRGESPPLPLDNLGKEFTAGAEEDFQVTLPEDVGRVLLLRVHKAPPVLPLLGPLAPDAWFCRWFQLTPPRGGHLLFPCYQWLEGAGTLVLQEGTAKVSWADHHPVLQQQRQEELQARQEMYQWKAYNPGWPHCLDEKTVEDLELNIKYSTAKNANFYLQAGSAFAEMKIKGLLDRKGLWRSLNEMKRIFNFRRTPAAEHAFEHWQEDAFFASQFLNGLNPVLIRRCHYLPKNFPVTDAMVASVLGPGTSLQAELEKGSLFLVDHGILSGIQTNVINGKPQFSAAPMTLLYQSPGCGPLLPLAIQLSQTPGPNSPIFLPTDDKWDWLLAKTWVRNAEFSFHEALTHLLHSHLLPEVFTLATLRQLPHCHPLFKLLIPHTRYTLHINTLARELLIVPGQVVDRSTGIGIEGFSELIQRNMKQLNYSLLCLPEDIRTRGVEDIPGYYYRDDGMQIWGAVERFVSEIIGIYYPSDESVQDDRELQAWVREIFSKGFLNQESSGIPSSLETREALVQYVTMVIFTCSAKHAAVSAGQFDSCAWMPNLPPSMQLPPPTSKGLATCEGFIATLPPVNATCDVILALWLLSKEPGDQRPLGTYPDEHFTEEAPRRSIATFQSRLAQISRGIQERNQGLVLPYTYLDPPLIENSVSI
#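 Screening format was qHTS against 50 nM purified 15hLO-2 in Hepes pH 7.5 with detergent. Activity follows hydroperoxide formation from 45 uM arachidonic acid, measured as 573:405 nm absorbance ratio of the ferric-xylenol orange complex.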
# The depositor's hits bear a star; ? = inconclusive; / = not tested or not shown; [ ] = another dose, or the depositor's remark. This excerpt belongs to a sample that is enriched for hits. The call rests on the fitted dose curve; in most records, active means well fitted inhibition curve with a large enough effect; inconclusive means small, poorly fitted or top-dose-only effect; inactive means no such curve, though single readings can be large or run the other way. On the % scale 0 is the no-effect control and ±100 the full control effect; potency means the concentration at half of the fitted maximal effect.
SMILES,ALOX15 inhib,ALOX15B inhib
COc1ccc(-n2nc3ccccc3n2)cc1,4%,-8%
COc1ccccc1CNc1ccnc(-c2ccc3c(c2)OCO3)n1,13µM*,-10%
COc1cc2c(cc1OC)-c1cc(=Nc3c(C)cc(C)cc3C)n(C)c(=O)n1CC2,?,15%
Cc1cccc2cc3ccc4ccccc4c3cc12,-2%[11.4 µM],0%[11.4 µM]
O=C(COC(=O)c1ccccc1Oc1ccccc1)NCc1ccco1,13µM*,-17%
CCOC(=O)c1sc(-c2ccc(Br)cc2)cc1N,/,-5%
CCCCCCCCCCCCCCCCCC(=O)OCC(C)O (configuration not stated),/,-3%[0.0915 µM]
C=C1c2c(Cl)ccc(O)c2C(O)=C2C(=O)[C@@]3(O)C(O)=C(C(N)=O)C(=O)[C@@H](N(C)C)[C@@H]3[C@@H](O)[C@H]12,1%[25.6 µM],10%[25.6 µM]
CCCCN1CCC[C@@H]1CNC(=O)c1cc(C#N)c2ccccc2c1OC,?,1%
Cc1nc(N2CCOCC2)c2nc(-c3ccccc3)n(CCN(C)C)c2n1,13µM*,31%
CCC(=O)Oc1ccc2c(c1)CCC1C2CC[C@]2(C)C(OC(=O)CC)CCC12 (some centres not stated),/,12%[0.0915 µM]
COc1ncc2nc(-c3ccc(F)cc3)c(=O)n(CCc3ccccc3)c2n1,1%,-3%
Cc1ccc(C2CC(=O)NC(SCc3ccccc3)=C2C#N)o1 (configuration not stated),-18%,?
CCOc1ccccc1N1C(=O)CC(Nc2ccc(N3CCOCC3)cc2)C1=O (configuration not stated),?,16µM*
OC[C@@H]1O[C@@H](n2cnc3c(NC4CCCCC4)ncnc32)[C@@H](O)[C@H]1O,-6%,4%
c1ccc(SC(Sc2ccccc2)c2ccc3c(c2)OCO3)cc1,4%[11.4 µM],-6%[11.4 µM]
COc1cc(O)c(C)c(O)c1,0%,-2%
COc1ccccc1NCCC(=O)OCC(=O)NCc1ccco1,?,-13%
Cc1ccc(N)cc1O,-28%,-15%
O=C(/C=C/Nc1cccc(F)c1)c1ccco1,/,2%
CN(C)c1ccc(-c2nccc(NCCN3CCOCC3)n2)cc1,-21%,16%
Nc1c(S(=O)(=O)O)cc(S(=O)(=O)O)c2ccc(N=Nc3ccccc3)c(O)c12,8%[11.4 µM],-2%[11.4 µM]
O=C(c1ccco1)N1CCC2(CC1)CCN(c1cccc(-c3ccccc3)c1)CC2,-27%,3%
CC1=C(C#N)C(c2ccc3ncccc3c2)C(C#N)=C(C)N1,-13%,7%
c1ccc(-c2cnc(CSc3ncnc4sccc34)o2)cc1,16µM*,/
SMILES,ALOX15 inhib,ALOX15B inhib
CN(C)c1ccc(N=Cc2ccco2)cc1,?,32µM*
CN1CCN(C(=O)c2cc(-c3ccc(O)cc3)on2)CC1,2%,/
O=c1cc(-c2cc(O)c(O)c(O)c2)oc2cc(O)cc(O)c12,2.5µM*,13µM*
O=C1CC(N2CCN(c3ccc(O)cc3)CC2)C(=O)N1Cc1cccs1 (configuration not stated),13µM*,?
COc1ccc(NC2CC(=O)N(c3ccccc3)C2=O)cc1 (configuration not stated),-10%,-4%
CN=c1nc(-c2ccccc2)n(-c2ccccc2)s1,0.79µM*,1µM*
CO[C@@H]1COC(=O)CC=C[C@@H](C)[C@@H]2C=C[C@H](O)[C@@H](COC(=O)C/C=C\[C@H]1C)O2,5%[11.4 µM],/
COc1ccc(CCNC(=O)COC(=O)c2ccco2)cc1OC,11%,-3%
Cc1nc2cncnc2n(Cc2ccccc2)c1=O,7%,-1%
O=C(NCCc1c[nH]c2ccccc12)Nc1ccccc1,/,-1%
CCOC(=O)c1c(OCC)[nH]c2c1cc(O)c1ccccc12,7.9µM*,?
CC(=O)NCCNc1ncncc1-c1ccccc1C(F)(F)F,-24%,-4%
COc1ccc(OCc2nnc(SCC(=O)N3CCCc4ccccc43)n2-c2ccc(C)cc2)cc1,/,5%
N#C/C(=C/c1ccc(N2CCCCCC2)o1)c1cccc(F)c1,/,7.9µM*
O=C(CSc1ccc(Cl)cc1)c1ccco1,16µM*,?
COc1ccc2c3c(cccc13)NN=C2C,13µM*,/
COc1ccc2nc(N3CCCC3)c(C#N)cc2c1,?,-7%
CCOC(=O)c1cc(C)[nH]c(=S)c1C#N,4µM*,25µM*
Cc1[nH][nH]c(=O)c1C(c1ccc(-c2ccc(Cl)cc2Cl)o1)c1c(C)[nH][nH]c1=O,/,5%
Cc1ccc(S(=O)(=O)NNc2nc3ccccc3nc2C(F)(F)F)cc1,/,7.9µM*
O=C(/C=C\c1ccc(O)cc1)c1ccc(O)cc1O,?,-19%
CC(C)(C)N1C(=O)Cc2c1nc(N)c1c(N)nc(N3CCCCC3CO)c(C#N)c21 (configuration not stated),20µM*,25µM*
O=C(NC1(O)C(=O)c2ccccc2C1=O)c1ccccc1,-18%,25µM*
O=C(c1cc(-c2ccccc2O)on1)N1CCc2ccccc2C1,-26%,-8%
COC(=O)C(N)Cc1ccc(O)c(O)c1 (configuration not stated),/,-3%
SMILES,ALOX15 inhib,ALOX15B inhib
[O-][n+]1c(CN2CCCCC2)nc2cccc3c2c1-c1ccccc1-3,-27%[11.4 µM],4%[11.4 µM]
COc1ccc(S(=O)(=O)Nc2ccccc2C(=O)O)cc1,-5%,/
CCc1ccc2[nH]c(=O)c(CN(CCCN3CCOCC3)C(=O)Nc3ccc(F)cc3)cc2c1,16µM*,57%
FC(F)(F)c1cc(CO[C@@H]2CCCN[C@H]2c2ccccc2)cc(C(F)(F)F)c1,-9%,33%
NC1(C(=O)O)CCC1,-28%[25.6 µM],22%
CN(C)c1ccc(C(=S)NCc2ccco2)cc1,25µM*,9%[2.29 µM]
CN(C)c1nc(N2CCCCC2)nc(N2CCCCC2)n1,-5%,/
Cc1nn2cc(-c3ccc(-c4ccccc4)cc3)nc2s1,3%,-9%
CN1CCN(c2ncc3nc(-c4cccc(C#N)c4)c(=O)n(Cc4ccc(F)cc4)c3n2)CC1,-4%,6%
O=C1c2cccc(O)c2C(=O)c2c(O)cccc21,?,-11%
CC(C)[C@]1(Cl)CC[C@@H]2[C@]3(C)CCC[C@@](C)(C(=O)O)[C@H]3C[C@H](Cl)[C@@]2(Cl)[C@H]1Cl,-5%[11.4 µM],-8%[11.4 µM]
N#Cc1c(-c2ccco2)cc(C2CC2)nc1SCC(=O)c1ccccc1,16µM*,-11%
c1ccc(-c2cccc(N3CC[C@@]4(CCCNC4)C3)c2)cc1,-18%,38%
CC1=NOC(=O)/C1=C\c1ccc(-c2ccc(Cl)cc2Cl)o1,/,7.9µM*
COC(=O)c1c(C)n(-c2ccc(OC)cc2)c2ccc(O)cc12,7.9µM*,?
O=C(O)[C@@H](c1ccccc1)N1Cc2ccccc2C1=O,7.9µM*,-21%
